# Assay results: PubChem BioAssay (Tox21)
# Results filed as inconclusive are left out. Activity calls are given as the source filed them. Calls come from the whole dose curve; as a rule, active = well fitted cell-killing curve with a large enough effect in the repeat runs; inconclusive = weak or mixed curves, or effect the other way; inactive = no such curve, though single readings can be large or run the other way.
# Assay: qHTS assay to identify small molecule antagonists of the vitamin D receptor (VDR) signaling pathway - cell viability counter screen (AID 743225); note: nearly all actives have a fitted effect of over 50% in size
# Settings: VDR-bla HEK293T viability, CellTiter-Glo luminescence, 16 h; series mostly up to 61 µM; viability change, negative = cytotoxic: at the top concentration
# Excerpt: U.S. Tox21 Program National Center for Advancing Translational Sciences [NCATS] NIH Chemical Genomics Center [NCGC] U.S. Environmental Protection Agency [EPA] National Institutes of Environmental Health Sciences [NIEHS] National Toxicology Program [NTP] U.S. Food and Drug Administration [FDA] Tox21 Assay Overview: The vitamin D receptor (VDR), a member of nuclear hormone receptor superfamily, plays a critical role in calcium homeostasis and bone metabolism. It is also involved in cell differentiation and growth, and thrombogenicity. To identify the compounds that inhibit VDR signaling, the VDR-UAS-bla HEK 293T cell line (Invitrogen, Carlsbad, CA, USA) containing a beta-lactamase reporter gene under the control of an upstream activator sequence (UAS) was used to screen the Tox21 10K compound library. The cytotoxicity of the Tox21 compound library against the VDR-bla cell line was tested in parallel by measuring the cell viability using CellTiter-Glo assay (Promega, Madison, WI) in the same wells.
# Tox21 Assay Protocol Summary: VDR-bla cells were dispensed at 2,000 cells/5 uL of assay medium per well into black wall/clear-bottom 1536-well plates using a Multidrop Combi (Thermo Fisher Scientific, Waltham, MA) dispenser. After the assay plates were incubated at a 37C and 5% CO2 for 4 h, 23 nL of compounds dissolved in DMSO, positive controls or DMSO only was transferred to the assay plate by a Pintool station (Kalypsys, San Diego, CA), followed by addition of 1 uL of 1-alpha, 25-Dihydroxy Vitamin D3 (3 nM, final concentration in the wells) using a Bioraptr Flying Reagent Dispenser (FRD) workstation (Beckman Coulter, Indianapolis, IN). The plates were incubated at 37C and 5% CO2 for 16 h, and then 1 uL of LiveBLAzerTM B/G FRET substrate was added using a Bioraptr FRD. The plates were incubated at room temperature for 2 h and fluorescence intensity was measured by an Envision plate reader (PerkinElmer, Shelton, CT). For cell viability readout that measures cytotoxicity, 3 ul/well of CellTiter-Glo reagent was added into the assay plates using a Bioraptr FRD. After 30 min incubation at room temperature, the luminescence intensity in the plates was measured using a ViewLux plate reader (PerkinElmer).
# % is set by controls: 0 for no effect and ±100 for the full control effect.
row,SMILES,"viability change, negative = cytotoxic"
1,BrCc1cccc(Oc2ccccc2)c1,15.1% (inactive)
2,O=C1CCCC(=O)O1,-0.735% (inactive)
3,O=C1c2ccccc2C(=O)c2cc(S(=O)(=O)O)ccc21,-4.6% [at 78.8 µM] (inactive)
4,CCC(C=O)CC,5.99% [at 78.8 µM] (inactive)
5,CN(C)c1ccc(C=O)cc1,-0.769% (inactive)
6,CCCN1C[C@H](CSC)C[C@@H]2c3cccc4[nH]cc(c34)C[C@H]21,1.25% (inactive)
7,COc1cc2c(cc1OC)[C@@H]1CC(=O)[C@@H](CC(C)C)CN1CC2,13.1% (inactive)
8,ClCCCl,6.16% (inactive)
9,COc1ccc(Br)c(C)c1,3.31% [at 78.8 µM] (inactive)
10,N[C@@H](CCC(=O)N[C@@H](CS)C(=O)NCC(=O)O)C(=O)O,-9.5% [at 28.5 µM] (inactive)
11,CC(=O)Nc1ccc(S(=O)(=O)Cl)cc1,-2% (inactive)
12,CCCCCCOC(=O)CC,-15.9% (inactive)
13,CC(=O)CCCCn1c(=O)c2c(ncn2C)n(C)c1=O,-0.414% (inactive)
14,CC(=O)Nc1cccc(C)c1,4.93% [at 78.8 µM] (inactive)
15,CCCCCCCCC(=O)Cl,11.7% [at 78.8 µM] (inactive)
16,COc1ccc(C2CNC(=O)C2)cc1OC1CCCC1 (stereo not given),-17.1% (inactive)
17,COc1cc(C(=S)N2CCOCC2)cc(OC)c1OC,0.519% (inactive)
18,NC(CO)C(=O)NNCc1ccc(O)c(O)c1O (stereo not given),12% (inactive)
19,CC(C)C[C@H](NC(=O)CNC(=O)[C@H](Cc1ccc(O)cc1)NC(=O)[C@H](CO)NC(=O)[C@H](Cc1c[nH]c2ccccc12)NC(=O)[C@H](Cc1cnc[nH]1)NC(=O)[C@@H]1CCC(=O)N1)C(=O)N[C@@H](CCCN=C(N)N)C(=O)N1CCC[C@H]1C(=O)NCC(N)=O (stereo in doubt),14.4% (inactive)
20,C=C(C)C(=O)OCCN(CC)CC,27.9% (inactive)

row,SMILES,"viability change, negative = cytotoxic"
1,CC(C(=O)O)c1ccc2c(c1)CC(=O)c1ccccc1S2 (stereo not given),1.09% (inactive)
2,CCN1CCc2nc(N)oc2CC1,-7.29% (inactive)
3,COc1ccc(-c2cc(=O)c3c(O)cc(O[C@@H]4O[C@H](CO[C@@H]5O[C@@H](C)[C@H](O)[C@@H](O)[C@H]5O)[C@@H](O)[C@H](O)[C@H]4O)cc3o2)cc1O,5.11% (inactive)
4,O=C(OCC(O)CO)c1ccccc1Nc1ccnc2c(C(F)(F)F)cccc12 (stereo not given),10.4% (inactive)
5,CC(S)C(=O)NCC(=O)O (stereo not given),2.59% (inactive)
6,O=C(c1ccc(O)cc1)c1ccc(O)c(O)c1O,33.7% [at 78.8 µM] (inactive)
7,CNS(=O)(=O)CCc1ccc2[nH]cc(C3CCN(C)CC3)c2c1,10.6% (inactive)
8,CCCCCOC(=O)CCC,-3.1% (inactive)
9,Cc1ccccc1OCC(O)CO (stereo not given),-1.17% (inactive)
10,CC(C)CCCC(C)(C)O,5.81% (inactive)
11,OCCCCC(O)CO (stereo not given),10% (inactive)
12,CC(C)C(=O)OCCc1ccccc1,-1.96% (inactive)
13,CCCCCCCCOS(=O)(=O)O,-27.9% (inactive)
14,O=C(O)Cc1cn(-c2ccccc2)nc1-c1ccc(Cl)cc1,-3.89% (inactive)
15,CC(COC(C)(C)C)OCCCO (stereo not given),-7.56% (inactive)
16,OCCN(CCO)c1cccc(Cl)c1,-14.4% (inactive)
17,Nc1ccc(S(=O)(=O)Nc2ccc(Cl)nn2)cc1,11.3% (inactive)
18,O=C(NCC(O)CO)c1c(I)c(C(=O)NCC(O)CO)c(I)c(N(CCO)C(=O)CO)c1I (stereo not given),-16.5% (inactive)
19,CCCCNC1CC(C)(C)NC(C)(C)C1,22.1% (inactive)
20,O=C(OCC1(COC(=O)c2cccnc2)CCCC(COC(=O)c2cccnc2)(COC(=O)c2cccnc2)C1O)c1cccnc1,1.37% (inactive)
